USP30 block: inhibitors of human USP30 deubiquitinase; inhibition, % at 25 µM; 47,000 compounds, 5.3% hits; Ubiquitin carboxyl-terminal hydrolase 30 (Homo sapiens), Q70CQ3; AID 1645860, 2021; purified USP30, Ub-rhodamine cleavage fluorescence
USP28 inh: inhibitors of human USP28 deubiquitinase | Ubiquitin carboxyl-terminal hydrolase 28 (Homo sapiens), Q96RU2 | purified USP28, Ub-rhodamine cleavage fluorescence, 30 min | inhibition, % at 25 µM | 47,000 compounds, 3% hits | AID 1645857, 2021
USP17 block: inhibitors of human USP17 deubiquitinase | inhibition, % at 50 µM | 47,000 compounds, 6.5% hits | Ubiquitin carboxyl-terminal hydrolase 17-like protein 5 (Homo sapiens), A8MUK1 | AID 1645855, 2021 | purified USP17, Ub-rhodamine cleavage fluorescence, 3 h
Target sequence (A8MUK1 whole entry, looked up): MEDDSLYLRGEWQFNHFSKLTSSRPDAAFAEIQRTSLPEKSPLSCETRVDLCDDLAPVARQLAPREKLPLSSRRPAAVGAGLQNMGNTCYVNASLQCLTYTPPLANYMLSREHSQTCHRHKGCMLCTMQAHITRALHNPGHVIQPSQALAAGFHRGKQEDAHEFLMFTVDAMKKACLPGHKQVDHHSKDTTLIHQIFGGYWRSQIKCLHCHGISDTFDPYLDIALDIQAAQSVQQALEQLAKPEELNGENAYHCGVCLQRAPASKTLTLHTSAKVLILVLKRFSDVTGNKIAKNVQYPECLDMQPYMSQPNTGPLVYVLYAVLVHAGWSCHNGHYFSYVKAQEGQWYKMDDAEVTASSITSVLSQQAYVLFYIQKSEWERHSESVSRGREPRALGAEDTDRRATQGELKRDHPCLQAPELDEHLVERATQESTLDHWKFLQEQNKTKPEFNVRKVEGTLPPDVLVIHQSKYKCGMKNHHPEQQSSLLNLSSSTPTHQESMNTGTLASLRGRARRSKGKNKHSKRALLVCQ
Of the large screens only hits and unclear results are named; the others gave an inactive call. This is a sample that favours compounds with a hit; in the whole collection about 11% have one here. Cut-off read from the data, not from the text of the source: active = inhibition above about 30%; inactive = the rest.

COc1ccc(NC(=O)Nc2ccc(F)c(-c3nnc(-c4ccccc4)o3)c2)c(OC)c1	USP30 block 40
COc1ccc(C(=O)NCC(c2cccc3ccccc23)N2CCOCC2)cc1 (centres undefined)	none
c1ccc2c(c1)cnn1c(-c3ccncc3)nnc21	none
CNc1nc2c(c(=O)n1-c1ccccc1)CCN(C(=O)c1ccc3ccccc3c1)C2	USP30 block 43
COc1ccc(C(=O)Nc2ccc3c(c2)C(=O)N(C)c2ccccc2O3)cc1	USP28 inh 70.6
COc1ccc(-n2nnc(C(=O)Nc3cccc(Cl)c3)c2C)cc1	none
NS(=O)(=O)c1ccc(CCNC(=O)CSc2nc3ccccc3c(=O)n2CCC(=O)N2CCN(c3ccccc3)CC2)cc1	none
Cc1cccc(NC(=O)CCCSc2nc3ccccc3[nH]2)c1	none
O=C(NC(Cc1ccccc1)c1nc2ccccc2[nH]1)C1CCC1 (centres undefined)	none
COc1cc2c(=O)n(CCC(=O)NC3CCCC3)c(=O)n(CC(=O)Nc3ccc(C)c(F)c3)c2cc1OC	USP30 block 34
COc1cccc(C(=O)NCC(=O)Nc2nc3ccccc3[nH]2)c1	USP17 block 59
COc1ccc(NC(=O)CN2CCCCCC2)c(OC)c1	none
O=S(=O)(c1ccc(Cl)cc1)N(Cc1ccccc1)Cc1nnnn1-c1ccccc1	USP30 block 30
COc1ccc(NC(=O)Cn2c(=O)n(CCCC(=O)NC3CCCC3)c(=O)c3cc(Cl)ccc32)c(OC)c1	USP30 block 31
COc1ccc(CNC(=O)Cc2cccc3ccccc23)cc1OC	USP30 block 30
O=C(CSc1ccc2nnc(CCNS(=O)(=O)c3ccccc3)n2n1)NCc1ccc(F)cc1	USP17 block 39.1
COc1cccc2c1OCC(NS(=O)(=O)c1cc(C)ccc1C)C2 (centres undefined)	none
Cc1ccccc1OCC1=NN2C(=N)/C(=C/c3cn(Cc4ccc(Cl)cc4)c4ccccc34)C(=O)N=C2S1	none (no result: USP17 block)
CC(=O)c1ccc(NC(=O)Cc2sc(C)nc2-c2ccc(C)cc2)cc1	USP28 inh 39
CS(=O)(=O)N1CCc2cc(C(=O)Nc3ccc(Cc4ccncc4)cc3)ccc21	USP28 inh 75
CC(NC(=O)c1cc2c(=O)n(C)ccc2n1C)c1ccccc1 (centres undefined)	none
Fc1ccc(-c2nnc3n2-c2ccccc2SC3)cc1	none
CC(OC(=O)c1ccc2c(=O)n3c(nc2c1)CCCCC3)C(=O)NC1CCCC1 (centres undefined)	USP30 block 47, USP17 block 31
O=C(Cn1ccc2ccc(F)cc21)NCC(O)c1ccccc1 (centres undefined)	none
CCc1nc2cc3c(cc2n1CC(=O)N1CCOCC1)OCCO3	none
Cc1ccccc1CNC(=O)c1c(O)c2cnn(Cc3ccccc3)c2[nH]c1=O	none
Cc1cn(C)c(C2CN(Cc3[nH]c4ccc(F)cc4c3C)CCO2)n1 (centres undefined)	none
CN(C)c1ncc2c(=O)n(-c3ccccc3)c(=O)[nH]c2n1	none
O=C(Nc1ccc(N2CCCCC2)cc1)C1CCN(S(=O)(=O)c2ccc3c(c2)OCCCO3)CC1	none
Cc1cc(-c2ncc[nH]2)nc(C2CCCN2C(=O)Cc2cccnc2)n1 (centres undefined)	none
Cc1ccc2cccc(OCc3nnc(SCC(=O)c4ccc(Cl)cc4)n3C)c2n1	USP30 block 39, USP17 block 61
CN1[C@@H](CCC(=O)N2CCC(O)CC2)CNC(=O)[C@@H]2[C@H]1CCN2Cc1ncc[nH]1	none
CCOC(=O)c1cc(C#N)c(N2CCCNCC2)nc1C(F)(F)F	none
COc1ccc(CCC(=O)Nc2ccc3nc(C(F)(F)F)[nH]c3c2)cc1OC	none
Cn1nc(C2CCN(C(=O)Cc3cccc(F)c3)CC2)c2nccnc21	USP17 block 34
COc1cccc(C2C3=C(CC(c4ccc(Cl)cc4)CC3=O)Nc3ccccc3N2C(=O)CCC(=O)O)c1 (centres undefined)	none
Cc1c(Cl)cccc1NC(=O)Cn1cc(C(=O)C2CC2)c2ccccc21	none
Cc1nccnc1CCC1COCCN1C(=O)c1noc2c1CCCC2 (centres undefined)	none
CC(=O)Nc1c(C)noc1/C=C/c1ccc(S(=O)(=O)Nc2ccccc2F)s1	none
c1cncc(-c2nc(-c3ccc4c(c3)ncn4CCN3CCCCC3)no2)c1	none
COc1cccc(CNc2cc(-n3nc(C)cc3C)ncn2)c1	none
O=C(Nc1nnc2n1CCCS2)c1cc2ccccc2o1	USP28 inh 50.8
Cc1cc(F)ccc1NC(=O)Cn1ncc2ccccc21	none
Cc1ccc2c(c1)c(=O)cc(C(F)(F)F)n2C[C@H]1CCCN1C(=O)C1CC1	USP30 block 41.5
O=C(CNS(=O)(=O)c1ccc(F)cc1)N1CCCC(c2nnc3ccccn23)C1 (centres undefined)	USP28 inh 51
O=C(c1ccc2c(c1)OCO2)N1CCn2c(nnc2C2CCCN2)C1 (centres undefined)	none
CC(=O)c1cc(-c2ccc(Cl)cc2Cl)no1	none
COc1ccc(C(=O)c2c[nH]c3ccccc3c2=O)cc1	USP17 block 32 (no result: USP30 block, USP28 inh)
COc1ccc(OC)c(-n2c(SCC(=O)N3CCc4ccccc43)nnc2-c2cccc(S(=O)(=O)N(C)C)c2)c1	USP30 block 48.7, USP28 inh 43.3, USP17 block 48.0
O=C(Nc1ccc(F)c(Cl)c1)c1ccc(N2CCCC2)nn1	none
O=C(Nc1ccc(F)cc1)c1ccc2c(c1)C1C3CCC(C3)C1C(c1ccccc1)N2 (centres undefined)	USP30 block 32
COc1cc2c(=O)n(CCC(=O)NCc3ccccc3)c(=O)n(CC(=O)NC3CCCCC3)c2cc1OC	none
Cc1nc(Nc2nnc(C)s2)cc(C2CCCN2)n1 (centres undefined)	none
CCN1CCC2(Cc3ccccc3CN(C(=O)C3CCCC3)C2)C1 (centres undefined)	none
CC1(C)Oc2ccccc2[C@H]2OCC3(CCN(C(=O)c4ncc[nH]4)CC3)C[C@@H]21	none
COc1ccc(OCC(=O)Nc2nc(-c3ccc(OC)c(OC)c3)ns2)cc1	none
Cc1nn(-c2nc3ccccc3o2)c2c1C(c1ccc(F)c(F)c1)CC(=O)N2 (centres undefined)	none
CC(C)[C@H](NC(=O)[C@@H]1Cc2c([nH]c3ccccc23)C2c3ccccc3C(=O)N21)C(=O)NC1CCCC1 (some centres undefined)	none
FC(F)(F)c1cccc(CSc2cnc3ccccc3n2)c1	none
COc1ccccc1C(=O)N1CC(=O)N(Cc2ccc(C)cc2)CC(O)C1 (centres undefined)	none
Cc1nnc(-c2coc(S(=O)(=O)N3CCN(c4ccc(F)cc4)CC3)c2)o1	none
Cc1cc(=O)c2c(O)oc(O)c3c(O)cc(=O)c1c32	USP17 block 68.3
COc1ccc(Cl)cc1Nc1ncnc2sccc12	USP17 block 52 (no result: USP30 block, USP28 inh)
O=S(=O)(c1ccc(Cl)cc1)N1CCC(c2[nH]nc3nccnc23)CC1	none
Cc1cccc2cc(CN(Cc3ccco3)S(=O)(=O)c3ccccc3)c(=O)[nH]c12	none
O=C(COc1ccccc1Cl)Nc1ccc(F)cc1F	none
CNc1nc2c(c(=O)n1Cc1ccccc1)CN(C(=O)c1ccc(CN)cc1)CC2	USP17 block 59
C[C@@H]1CC[C@H]2C(CN3CCc4ccccc4C3)C(=O)O[C@]23[C@H]1CC[C@@]1(C)O[C@@H]31 (some centres undefined)	none
Cc1noc(-c2ccnc(-n3ncc(C(=O)N(C)Cc4ccccc4)c3C)c2)n1	none
CC(OC(=O)Cc1cn2ccsc2n1)C(=O)Nc1ccc2c(c1)OCO2 (centres undefined)	none
COCc1cc(C)nc2sc3c(c12)NCN(c1ccc(C)c(Cl)c1)C3=O	none
Cc1cc(C(=O)NC2(O)C(=O)c3ccccc3C2=O)n(C)n1	USP30 block 36, USP17 block 94
